Data published in PubChem BioAssay (NCI).
This is part of a sample that, as a whole, favours compounds with a hit. Of some 83,000 tested, about 20% had one in any assay.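 Interpretation: 100, growth as untreated; towards 0, rising growth inhibition; 0, no net growth; 0 to -100, cell death. Compounds scoring below 10 were considered active.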 Active and inactive are the calls of the source.

Legend:
Experiment in all cases: NCI-60 one-dose screen, 48 h (100 = growth as untreated, 0 = no growth, -100 = all killed)
Conditions in all cases: 10 µM unless noted
[1] = system: NCI-H23 lung
[2] = system: NCI-H226 lung
[3] = system: NCI-H322M lung
[4] = system: HOP-62 NSCLC
[5] = system: NCI-H460 lung
[6] = system: HOP-92 NSCLC
[7] = system: 786-0 renal
[8] = system: COLO 205 colon
[9] = system: DU-145 prostate
[10] = system: K-562 leukemia
[11] = system: MALME-3M melanoma
[12] = system: MDA-MB-231 breast
[13] = system: RXF 393 renal
[14] = system: SF-268 CNS
[15] = system: SF-295 CNS
[16] = system: SF-539 CNS
[17] = system: M14 melanoma
[18] = system: A549/ATCC NSCLC
[19] = system: UACC-257 melanoma

Measured: growth

Cc1cccc2nc3ccccc3c(Nc3ccc(NS(C)(=O)=O)cc3)c12
active: [2] 5.12% | [6] -3.43%
inactive: [1] 57.8% | [3] 92.8% | [4] 35.2% | [5] 10.1% | [7] 38.2% | [8] 51.1% | [9] 23.1% | [10] 35.1% | [11] 40.4% | [12] 72.9% | [13] 55.4% | [14] 57.9% | [15] 21.6% | [16] 39.6% | [17] 70.7%

COc1ccc(/C=N/NC(N)=S)c(OC)n1
inactive: [1] 108% | [2] 85.7% | [3] 104% | [4] 116% | [5] 106% | [6] 113% | [7] 104% | [8] 111% | [9] 113% | [10] 89.5% | [11] 103% | [12] 110% | [13] 94.4% | [14] 109% | [15] 106% | [16] 100% | [17] 104%

N/C(=N\O)c1ncc(-c2ccc(C(F)(F)F)cc2)c(NC2CCCCCC2)n1
active: [1] -78.9% [100 µM] | [2] -42.4% [100 µM] | [3] -95.8% [100 µM] | [4] -74.2% [100 µM] | [5] -64.8% [100 µM] | [6] -89.5% [100 µM] | [7] -91.5% [100 µM] | [8] -58.2% [100 µM] | [9] -96.1% [100 µM] | [10] -60.4% [100 µM] | [11] -92.6% [100 µM] | [12] -66.3% [100 µM] | [13] -67% [100 µM] | [14] -89.4% [100 µM] | [15] -94.7% [100 µM] | [17] -91.9% [100 µM]

CCCCCc1c(C)[nH]c(/C=C2\N=C(c3ccc[nH]3)C=C2Oc2ccc(OC)cc2)c1C
active: [1] -67.1% [100 µM] | [2] -15.7% [100 µM] | [3] -6.72% [100 µM] | [4] -54.5% [100 µM] | [5] -46.1% [100 µM] | [6] -12.6% [100 µM] | [7] -92.2% [100 µM] | [8] -83.9% [100 µM] | [9] -59.2% [100 µM] | [10] -14.6% [100 µM] | [11] -75.4% [100 µM] | [12] -71.2% [100 µM] | [13] -68.3% [100 µM] | [14] -83.5% [100 µM] | [15] -82.1% [100 µM] | [17] -94.7% [100 µM]

NNc1ccc(S(N)(=O)=O)cc1
inactive: [1] 90.7% | [2] 93.7% | [3] 110% | [4] 91.2% | [5] 107% | [6] 85.3% | [7] 103% | [8] 105% | [9] 121% | [10] 109% | [11] 104% | [13] 105% | [14] 108% | [15] 105% | [16] 98.6% | [17] 101%

COc1cc(OC)c(C(=O)/C=C/c2cccc(OC(C)=O)c2)cc1CC=C(C)C
inactive: [1] 72.2% | [2] 69.6% | [3] 98.9% | [4] 114% | [5] 89.4% | [6] 56.5% | [7] 91.4% | [8] 111% | [9] 69.2% | [10] 16.5% | [11] 122% | [12] 77.6% | [14] 70.4% | [15] 97.7% | [16] 90.6% | [17] 87.6%

O=C(c1ccc(OCCN2CCCCC2)cc1)c1c(-c2ccc(O)cc2)sc2cc(O)ccc12
inactive: [1] 82.5% | [2] 92.3% | [3] 114% | [4] 89.2% | [5] 93.5% | [6] 66.7% | [18] 91.6% | [7] 74.7% | [11] 99.4% | [12] 72.2% | [13] 70.2% | [14] 84.3% | [15] 106% | [16] 98.6% | [19] 92.8% | [17] 93.3%

N=C(N)c1ccc(-c2ccc(-c3ccco3)o2)cc1F
inactive: [1] 56.2% | [2] 67.4% | [4] 32.2% | [9] 31.3% | [13] 34.1% | [14] 19.8%
active: [3] -10.4% | [5] 0.478% | [6] -20% | [7] 4.8% | [8] -93.4% | [10] 1.49% | [11] -68.2% | [12] 9.14% | [15] -27% | [16] 8.28% | [17] -65.9%

CCN(CC)CCCCCCCCNc1c2ccc(Cl)cc2nc2ccc(OC)cc12
active: [1] -43.8% | [2] -21.4% | [3] -39.2% | [4] -67.8% | [5] -51.6% | [6] -75.9% | [7] -88.8% | [8] -84.6% | [9] -66.6% | [10] -39.3% | [11] -65.6% | [12] -72.2% | [13] -92.8% | [14] -73.2% | [15] -76% | [16] -82% | [17] -82.4%
